{
  "source": "the supplement of paper PMC11732987",
  "about": "“Enantioselective OTUD7B fragment discovery through chemoproteomics screening and high-throughput optimisation” (Communications Chemistry, 2025)",
  "assay_in_all_cases": "log2 ratio of Biotin-Ahx-Ub-VS probe labelling (fragment/DMSO); higher = less target engagement (more negative = stronger competition), active = hit call of the paper (q ≤ 0.05, log2 ratio ≤ -1)",
  "details_in_all_cases": "compound concentration: 200 uM; treatment time: 3 h",
  "key": {"OTUD6B": {"molecular_target": "T1, OTUD6B (UniProt Q8N6M0)", "T1 sequence (whole entry)": "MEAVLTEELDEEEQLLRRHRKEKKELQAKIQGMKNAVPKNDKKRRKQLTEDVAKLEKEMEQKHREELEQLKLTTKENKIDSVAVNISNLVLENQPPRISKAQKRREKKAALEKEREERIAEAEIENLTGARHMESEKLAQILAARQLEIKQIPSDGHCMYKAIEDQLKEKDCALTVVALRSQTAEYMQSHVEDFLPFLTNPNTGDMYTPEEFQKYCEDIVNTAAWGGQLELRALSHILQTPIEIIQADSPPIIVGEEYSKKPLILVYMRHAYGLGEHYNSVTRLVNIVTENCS", "how_it_was_run": "(§1)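 Labelled DUBs were enriched with NeutrAvidin, digested with LysC and trypsin, and run by diaPASEF LC-MS/MS. The labelling used Biotin-Ahx-Ub-VS at 0.5 µM final for 1 h on HEK293T lysate (495 µg per sample) previously treated in triplicate with fragment at 200 µM or vehicle for 3 h. Values are average log2 fragment/vehicle ratios by unpaired t-test on global-median-normalised Spectronaut quantities of proteins with ≥2 unique peptides.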"}, "OTUD7B": {"molecular_target": "T2, OTUD7B (UniProt Q6GQQ9)", "T2 sequence (whole entry)": "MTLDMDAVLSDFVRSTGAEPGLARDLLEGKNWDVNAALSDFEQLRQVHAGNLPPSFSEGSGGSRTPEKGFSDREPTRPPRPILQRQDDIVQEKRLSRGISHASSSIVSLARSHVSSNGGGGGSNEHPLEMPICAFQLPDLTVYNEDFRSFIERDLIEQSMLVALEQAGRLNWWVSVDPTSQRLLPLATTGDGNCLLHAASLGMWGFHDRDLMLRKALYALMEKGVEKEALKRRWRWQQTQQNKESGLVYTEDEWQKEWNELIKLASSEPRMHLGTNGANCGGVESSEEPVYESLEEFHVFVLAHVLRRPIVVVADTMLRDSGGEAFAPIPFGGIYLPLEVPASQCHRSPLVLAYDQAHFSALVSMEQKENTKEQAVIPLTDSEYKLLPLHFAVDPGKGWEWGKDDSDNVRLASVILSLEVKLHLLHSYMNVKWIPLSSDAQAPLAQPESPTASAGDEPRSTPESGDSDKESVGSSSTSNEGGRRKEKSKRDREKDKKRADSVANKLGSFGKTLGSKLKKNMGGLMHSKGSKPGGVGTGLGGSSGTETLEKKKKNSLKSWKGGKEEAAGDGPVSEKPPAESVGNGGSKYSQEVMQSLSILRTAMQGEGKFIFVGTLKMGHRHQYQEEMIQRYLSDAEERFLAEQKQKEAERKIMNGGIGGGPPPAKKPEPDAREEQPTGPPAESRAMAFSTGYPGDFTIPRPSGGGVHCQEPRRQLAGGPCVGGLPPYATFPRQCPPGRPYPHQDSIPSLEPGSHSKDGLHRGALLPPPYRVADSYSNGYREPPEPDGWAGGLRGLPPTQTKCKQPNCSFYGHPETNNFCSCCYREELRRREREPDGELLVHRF", "how_it_was_run": "as §1"}, "PRPF8": {"molecular_target": "PRPF8 (UniProt Q6P2Q9)", "how_it_was_run": "as §1"}, "PSMD7": {"molecular_target": "T3, PSMD7 (UniProt P51665)", "T3 sequence (whole entry)": "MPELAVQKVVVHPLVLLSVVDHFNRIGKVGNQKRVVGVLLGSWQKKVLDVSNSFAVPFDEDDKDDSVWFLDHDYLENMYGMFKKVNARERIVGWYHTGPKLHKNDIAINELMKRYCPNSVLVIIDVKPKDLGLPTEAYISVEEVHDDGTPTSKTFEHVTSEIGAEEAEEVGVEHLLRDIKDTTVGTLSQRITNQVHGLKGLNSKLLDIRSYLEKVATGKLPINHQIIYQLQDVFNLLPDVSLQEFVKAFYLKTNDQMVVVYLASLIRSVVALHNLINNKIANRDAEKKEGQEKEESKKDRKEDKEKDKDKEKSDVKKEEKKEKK", "how_it_was_run": "as §1"}, "UCHL1": {"molecular_target": "UCHL1 (UniProt P09936)", "sequence (P09936 whole entry, looked up)": "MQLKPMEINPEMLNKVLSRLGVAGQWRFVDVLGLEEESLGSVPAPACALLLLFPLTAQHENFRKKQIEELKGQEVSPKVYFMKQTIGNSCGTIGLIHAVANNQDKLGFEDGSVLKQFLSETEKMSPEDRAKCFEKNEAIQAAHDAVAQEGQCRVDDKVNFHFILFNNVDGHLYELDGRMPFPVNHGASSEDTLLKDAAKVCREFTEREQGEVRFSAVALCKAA", "how_it_was_run": "as §1"}, "UCHL3": {"molecular_target": "T4, UCHL3 (UniProt P15374)", "T4 sequence (whole entry)": "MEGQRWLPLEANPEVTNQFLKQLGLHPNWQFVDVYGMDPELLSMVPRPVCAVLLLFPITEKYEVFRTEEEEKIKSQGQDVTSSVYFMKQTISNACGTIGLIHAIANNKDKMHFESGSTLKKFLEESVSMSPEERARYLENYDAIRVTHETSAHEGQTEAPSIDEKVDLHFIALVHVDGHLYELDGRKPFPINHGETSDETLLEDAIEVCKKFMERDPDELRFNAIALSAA", "how_it_was_run": "as §1"}, "UCHL5": {"molecular_target": "T5, UCHL5 (UniProt Q9Y5K5)", "T5 sequence (whole entry)": "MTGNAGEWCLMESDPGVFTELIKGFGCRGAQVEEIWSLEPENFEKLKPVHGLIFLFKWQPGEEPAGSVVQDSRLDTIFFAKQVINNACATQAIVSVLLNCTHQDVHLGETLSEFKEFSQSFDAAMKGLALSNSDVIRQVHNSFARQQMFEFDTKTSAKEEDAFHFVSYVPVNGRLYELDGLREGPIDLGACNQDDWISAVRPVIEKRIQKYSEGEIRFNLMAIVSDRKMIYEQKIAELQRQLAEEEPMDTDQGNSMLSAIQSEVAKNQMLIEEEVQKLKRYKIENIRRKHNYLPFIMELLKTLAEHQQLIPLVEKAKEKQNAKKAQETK", "how_it_was_run": "as §1"}, "USP10": {"molecular_target": "USP10 (UniProt Q14694)", "sequence (Q14694 whole entry)": "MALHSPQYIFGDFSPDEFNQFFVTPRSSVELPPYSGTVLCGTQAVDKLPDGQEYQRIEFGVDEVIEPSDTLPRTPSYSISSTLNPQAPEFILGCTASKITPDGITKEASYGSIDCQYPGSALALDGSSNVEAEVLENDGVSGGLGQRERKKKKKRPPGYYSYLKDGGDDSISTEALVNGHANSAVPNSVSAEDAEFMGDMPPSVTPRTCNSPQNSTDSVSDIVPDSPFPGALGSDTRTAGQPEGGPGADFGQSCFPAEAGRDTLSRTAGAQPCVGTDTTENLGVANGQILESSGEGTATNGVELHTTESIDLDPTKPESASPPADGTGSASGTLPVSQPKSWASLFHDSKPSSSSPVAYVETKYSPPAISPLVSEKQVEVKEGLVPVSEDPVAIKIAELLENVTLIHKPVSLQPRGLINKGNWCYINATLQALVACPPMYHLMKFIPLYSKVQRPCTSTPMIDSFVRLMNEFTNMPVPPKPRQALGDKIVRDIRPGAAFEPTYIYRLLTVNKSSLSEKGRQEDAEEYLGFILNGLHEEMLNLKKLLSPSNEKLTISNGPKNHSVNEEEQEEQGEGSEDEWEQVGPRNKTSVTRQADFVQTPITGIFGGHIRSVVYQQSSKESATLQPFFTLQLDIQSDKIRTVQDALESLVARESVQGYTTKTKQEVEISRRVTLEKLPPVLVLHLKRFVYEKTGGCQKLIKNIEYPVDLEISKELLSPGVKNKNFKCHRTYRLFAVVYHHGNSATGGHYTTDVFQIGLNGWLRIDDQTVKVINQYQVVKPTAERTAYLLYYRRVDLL", "how_it_was_run": "as §1"}, "USP15": {"molecular_target": "T6, USP15 (UniProt Q9Y4E8)", "T6 sequence (whole entry)": "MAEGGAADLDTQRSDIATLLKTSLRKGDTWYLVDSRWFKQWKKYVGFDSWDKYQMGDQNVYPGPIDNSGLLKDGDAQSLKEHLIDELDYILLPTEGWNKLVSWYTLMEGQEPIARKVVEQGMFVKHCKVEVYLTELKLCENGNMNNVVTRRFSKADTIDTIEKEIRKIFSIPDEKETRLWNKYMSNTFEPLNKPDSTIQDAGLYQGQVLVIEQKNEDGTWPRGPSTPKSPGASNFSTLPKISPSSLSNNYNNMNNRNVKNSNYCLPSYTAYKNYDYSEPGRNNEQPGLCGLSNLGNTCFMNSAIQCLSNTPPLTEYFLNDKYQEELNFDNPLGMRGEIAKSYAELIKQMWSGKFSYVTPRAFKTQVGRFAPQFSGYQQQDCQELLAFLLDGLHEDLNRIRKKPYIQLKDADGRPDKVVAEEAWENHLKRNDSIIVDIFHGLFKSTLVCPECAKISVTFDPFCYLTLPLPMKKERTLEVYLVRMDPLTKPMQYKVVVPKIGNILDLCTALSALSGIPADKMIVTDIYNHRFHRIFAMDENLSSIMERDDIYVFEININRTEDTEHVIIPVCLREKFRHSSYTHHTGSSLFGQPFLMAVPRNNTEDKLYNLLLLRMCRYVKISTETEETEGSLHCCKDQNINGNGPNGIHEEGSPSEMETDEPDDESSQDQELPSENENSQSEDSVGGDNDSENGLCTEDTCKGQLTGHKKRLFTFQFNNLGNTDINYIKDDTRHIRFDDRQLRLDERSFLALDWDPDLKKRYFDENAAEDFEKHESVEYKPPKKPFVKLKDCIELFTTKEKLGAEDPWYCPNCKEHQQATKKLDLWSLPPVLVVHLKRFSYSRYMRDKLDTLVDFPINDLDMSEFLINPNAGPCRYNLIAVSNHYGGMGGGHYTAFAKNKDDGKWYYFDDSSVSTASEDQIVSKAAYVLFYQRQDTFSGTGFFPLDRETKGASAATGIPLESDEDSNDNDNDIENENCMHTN", "how_it_was_run": "as §1"}},
  "note": "Values without a mark were called inactive.",
  "data": [
    {"smiles": "O=C(CCl)N1CCOC2(CCC2)C1", "values": [
      {"measurement": "log2 ratio of Biotin-Ahx-Ub-VS probe labelling", "setting": "OTUD6B", "value": 0.01},
      {"measurement": "log2 ratio of Biotin-Ahx-Ub-VS probe labelling", "setting": "OTUD7B", "value": "-1.29 (active)"},
      {"measurement": "log2 ratio of Biotin-Ahx-Ub-VS probe labelling", "setting": "PRPF8", "value": -0.0922},
      {"measurement": "log2 ratio of Biotin-Ahx-Ub-VS probe labelling", "setting": "PSMD7", "value": -0.254},
      {"measurement": "log2 ratio of Biotin-Ahx-Ub-VS probe labelling", "setting": "UCHL1", "value": "-1.53 (active)"},
      {"measurement": "log2 ratio of Biotin-Ahx-Ub-VS probe labelling", "setting": "UCHL3", "value": 0.273},
      {"measurement": "log2 ratio of Biotin-Ahx-Ub-VS probe labelling", "setting": "UCHL5", "value": -0.0117},
      {"measurement": "log2 ratio of Biotin-Ahx-Ub-VS probe labelling", "setting": "USP10", "value": 0.0764},
      {"measurement": "log2 ratio of Biotin-Ahx-Ub-VS probe labelling", "setting": "USP15", "value": 0.059}
    ]}
  ]
}
